Screening results (PubChem BioAssay)
PTAP TSG101 blk: blocks PTAP/TSG101 interaction to inhibit HIV-1 budding | 340,000 tested, under 10 active | AID 493005 | Potency, µM (highest dose often 115 µM), hits mostly inhibitors | Fluorescence polarization, FITC-PTAP peptide / Tsg101 binding | Q99816; active = well fitted inhibition curve with a large enough effect in the main read-out, with a control signal flat, not every such curve was filed as active; inconclusive = small, poorly fitted or top-dose-only effect, or effect the other way, or a change in a side signal; inactive = no such curve, though single readings can be large or run the other way
Target sequence (Q99816 whole entry, looked up): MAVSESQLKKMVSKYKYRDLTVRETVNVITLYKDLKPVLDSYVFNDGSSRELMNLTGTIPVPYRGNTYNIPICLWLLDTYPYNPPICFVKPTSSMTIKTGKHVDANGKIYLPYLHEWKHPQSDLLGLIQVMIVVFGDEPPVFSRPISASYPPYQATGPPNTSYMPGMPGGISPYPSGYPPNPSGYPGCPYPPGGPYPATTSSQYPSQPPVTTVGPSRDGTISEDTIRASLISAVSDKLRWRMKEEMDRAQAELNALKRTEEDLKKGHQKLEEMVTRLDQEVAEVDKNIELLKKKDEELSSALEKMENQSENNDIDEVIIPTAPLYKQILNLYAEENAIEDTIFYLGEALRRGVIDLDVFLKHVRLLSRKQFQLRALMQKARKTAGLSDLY
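Fluorescence polarization binding of Tsg101 binding domain (10 uM final) to FITC-labeled PTAP peptide (50 nM final) in HEPES pH 7.5 buffer with NaCl, Tween 20, EDTA, TCEP. Compounds added before peptide; binding 20 min at RT.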
A-T KAP1 phos: potential ataxia-telangiectasia treatment; F2112 A-T fibroblasts, KAP-1 phosphorylation AlphaLISA; neocarzinostatin DNA damage 30 min before lysis; Potency, µM (titrated, usually from 57.5 µM), hits mostly activators; actives 0.19% (n = 320,000); AID 485349; note: nearly all actives have a fitted effect of over 45% in size
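ATM-like activity read as KAP-1 phosphorylation via AlphaLISA donor/acceptor antibody pairs after lysis and 6 hr at 25C. Cells were ATM-null patient fibroblasts (F2112, hTERT), dosed 60 min, then exposed to the DSB inducer NCS for 30 min.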
a7 integrin act: activators of alpha7 integrin expression for muscular dystrophy | AID 624291 | alpha7betagal myoblasts, beta-gal FDG fluorescence, 48 h | Potency, µM (highest dose often 38.3 µM), hits mostly activators | actives 0.064% (n = 350,000); note: nearly all actives have a fitted effect of over 60% in size
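alpha7betagal+/- myoblasts (passage 13, 250/well) treated 48 h at 37C with compounds at 1:260 dilution of DMSO stock. Lysed, then beta-galactosidase activity read as FDG fluorescence (ex 480/em 540) after 30 min, with pre-read for autofluorescence.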
Mito fusion act: blocks mitochondrial division or promotes mitochondrial fusion. actives 0.23% (n = 320,000). S. cerevisiae fusion-defective mutant growth rescue, CellTiterGlo 48 h. Potency, µM (highest dose often 46.1 µM), actives largely listed as activators; note: nearly all actives have a fitted effect of over 45% in size
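Compounds are tested for their ability to restore growth of mitochondrial fusion-defective yeast strains at non-permissive 37C in YPEG medium over 48 hours. Viability is quantified by luciferase luminescence.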
GALK inh: galactokinase (human) inhibition. P51570. Potency, µM (top dose mostly 57.5 µM), most hits filed as inhibitors. Purified GALK, Kinase-Glo residual ATP luminescence. actives 0.007% (n = 270,000)
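Human GALK (5 nM) with 35 uM ATP and 100 uM galactose in 20 mM HEPES pH 8.0, 5 mM MgCl2, 60 mM NaCl, 1 mM DTT, 0.01% BSA. After 1 h at room temperature, leftover ATP was read by Kinase-Glo Plus luminescence.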
S-ASM inh: human S-ASM enzyme inhibition; placental ASM, HMU-PC fluorogenic substrate, 60 min; Potency, µM (series often up to 57.5 µM), usual class: inhibitors; actives 0.006% (n = 340,000); AID 504937
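HMU-PC0 cleavage (9 uM final) by human placental ASM, 60 min at 37 °C following 10 min compound exposure at RT; stopped at pH 10, fluorescence Ex 386/Em 447 nm.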
Numbers stand for hits; . = inactive; ? = inconclusive; / = not tested or not shown; [ ] = another dose, or the depositor's remark. Most compounds without a hit are left out; they make up all but 0.46% or so of the library. Unless noted, calls come from the whole dose curve; as a rule, active = well fitted curve in the direction sought with a large enough effect; inconclusive = small, poorly fitted or top-dose-only effect, or another doubt; inactive = no such curve, though single readings can be large; an effect the other way counts as inactive or inconclusive.

SMILES	PTAP TSG101 blk	A-T KAP1 phos	a7 integrin act	Mito fusion act	GALK inh	S-ASM inh
COc1ccc(N/N=C(/C#N)S(=O)(=O)c2nsc(C)c2C#N)cc1	.	.	.	.	?	.
O=S(=O)(Nc1c(S(=O)(=O)c2ccccc2)c2nc3ccccc3nc2n1C1CCCCC1)c1ccccc1	.	.	.	.	.	.
OC(CN1CCC(Cc2ccc(F)cc2)CC1)c1ccc(Cl)cc1 (stereo not drawn)	/	/	/	2.9µM	/	/
COC(=O)C(=O)C/C(=N/Nc1ncnc2ccccc12)c1ccc(Cl)cc1	.	.	10µM	.	.	.
COc1ccc(CNC(=O)C2CCCN(S(=O)(=O)N3CC(C)CC(C)C3)C2)c(OC)c1 (stereo not drawn)	.	.	?	11µM	.	.
Cc1ccc(CN(C)C(=O)CSc2nnc3n2CCCCC3)c(C)c1	.	.	.	.	/	.
O=C(OCC(=O)N1CCc2ccccc2C1)c1ccc(Cl)c([N+](=O)[O-])c1	.	.	.	.	/	.
CCn1c2c(c3cc(Br)ccc31)CCC/C2=N\O	.	/	.	.	.	.
Cc1cccc(C)c1Nc1nnc(SCC(=O)c2ccc(Br)s2)s1	.	.	.	18µM	.	.
COc1ccc(N(C(=O)c2snc(C(N)=O)c2N)C(C(=O)NC2CCCC2)c2ccco2)cc1 (stereo not drawn)	.	.	.	.	.	.
O=S(=O)(Nc1cc2nc3ccccc3nc2n1Cc1ccccc1)c1ccc(Cl)cc1	?	25µM	.	.	.	.
CC(OCC(O)CNCC1COc2ccccc2O1)c1ccc(Cl)cc1 (stereo not drawn)	.	.	.	.	.	.
CCc1ccc(CNC(=O)CCCn2c(=O)c3cccn3c3cccnc32)cc1	.	.	?	11µM	.	.
COc1ccccc1OCC(=O)NNC(=O)Nc1ccc(Cl)cc1	.	.	.	.	.	.
COc1ccc(OCc2cc(C(=O)N(C)C3CCOCC3)no2)c2ccccc12	.	.	.	.	.	.
O=c1cnc2ccccc2n1Cc1ccccc1	/	/	.	/	/	/
CCCCc1ccc(S(=O)(=O)Nc2ccc(C)c(NS(C)(=O)=O)c2)cc1	.	?	.	.	.	.
CNC(=O)c1[nH]nc2c1CCc1ccccc1-2	.	.	.	10µM	.	.
COCCN(C(=S)Nc1ccccc1C)C(C)c1ccco1 (stereo not drawn)	.	32µM	.	.	.	.
COC(=O)Cc1c(O)ccn(Cc2ccc3c(c2)OCO3)c1=O	.	.	10µM	.	.	.
CC(C)(CO)NC(=O)c1ccc2c(c1)C(=O)c1ccccc1-2	.	0.71µM	.	.	.	.
CCc1ccc(N(C(=O)c2snc(C(N)=O)c2N)C(C(=O)NC2CCCC2)c2ccco2)cc1 (stereo not drawn)	.	.	2.5µM	.	.	.
COc1ccc(-c2ccc(-c3noc(C(C)C)n3)c(OC)n2)cc1	.	14µM	.	.	.	.
O=C(NCc1cccnc1)c1ccccc1NS(=O)(=O)c1ccccc1	.	.	?	.	.	.
COc1ccc(OC)c(CNC(=O)C2CCCN(S(=O)(=O)N3CC(C)CC(C)C3)C2)c1 (stereo not drawn)	.	.	.	?	.	.
SMILES	PTAP TSG101 blk	A-T KAP1 phos	a7 integrin act	Mito fusion act	GALK inh	S-ASM inh
Cc1cc(C)c(C)c(S(=O)(=O)N2CCN(C(=O)CNC(=O)c3ccco3)CC2)c1C	.	.	.	.	/	.
O=C1C(CSCc2ccccc2)NC(=S)N1c1ccccc1 (stereo not drawn)	.	35µM	.	.	.	.
CC(=O)c1ccc(NC(=S)Nc2cccc3cnccc23)cc1	.	40µM	.	.	?	.
CCCCN(CC)CCCNC(=O)c1cn(CC(C)C)c(=O)c2c1c1ccccc1n2C	.	25µM	.	.	.	.
CCOc1ccc(CN(C)c2ccc(S(=O)(=O)N3CCN(C)CC3)cc2[N+](=O)[O-])cc1OC	.	.	.	.	/	.
Cn1c(=O)c2c(O)c(Cc3ccccc3)c(=O)[nH]c2n(C)c1=O	.	.	.	20µM	.	.
CCn1c2c(c3cc(OCC(C)C)ccc31)CCCC2=O	.	32µM	.	.	.	.
CCCCn1c(N)c(N(CC(C)C)C(=O)CCCc2nc3ccccc3c(=O)[nH]2)c(=O)[nH]c1=O	.	.	.	.	/	.
Cc1ccc(/C(=N/Nc2ncnc3ccccc23)C(=O)O)cc1	.	.	.	.	.	.
Cc1ccccc1OCC(=O)Nc1ccccc1N1CCCCC1	.	32µM	.	.	.	.
CC(C)C(=O)Nc1cccc(COc2ccc(CN(CCc3ccccc3)C(=O)OC(C)(C)C)cc2)c1	.	/	.	/	/	.
O=C(COc1ccccc1C(=O)Nc1ccccc1)c1ccc(Br)cc1	.	.	.	.	.	.
COC(=O)Cn1c(=O)c2c(nc3n2CCCN3Cc2ccccc2)n(C)c1=O	.	.	.	6.3µM	/	.
Cc1[nH]c(=O)c(Cc2ccccc2)c(O)c1C#N	.	/	?	/	/	.
Cc1cccc(N2CCN(S(=O)(=O)c3ccc4c(c3)NC(=O)C(C)S4)CC2)c1C (stereo not drawn)	.	.	.	11µM	.	.
CCCc1ccc(S(=O)(=O)Nc2ccc(C)c(NS(C)(=O)=O)c2)cc1	.	?	.	5.6µM	.	.
O=C(Nc1ccccc1N1CCCCC1)c1ccccc1F	.	28µM	.	.	.	.
NC1=NCC2c3ccccc3Cc3ccccc3N12 (stereo not drawn)	/	/	/	.	/	/
Cc1nc2ccc(NS(=O)(=O)c3c(C)c(C)cc(C)c3C)cc2s1	.	/	.	.	.	.
COCCOC(=O)c1c(C)oc2ccc(OCc3ccccc3)cc12	.	.	.	11µM	/	.
N#CCN1C(=O)C(=O)N(Cc2cccc(Cl)c2)C1=O	.	0.71µM	.	.	.	.
Cn1c(=O)c2c(nc(SCCN3CCOCC3)n2C)n(C)c1=O	.	.	.	.	.	.
Oc1cc(Nc2ccc(N3CCCCC3)cc2)cc2cccnc12	/	.	/	.	/	/
O=C(CSc1nc2ccccc2o1)Nc1nc2ccccc2s1	.	.	.	.	.	.
CCCCN(CC)c1nc(-c2ccncc2)nc2ccccc12	.	.	.	18µM	.	.
O=C(CSc1nc2ccccc2o1)Nc1nc(-c2ccccc2)cs1	.	.	.	16µM	.	.
COc1ccc(C(=O)NCC(=O)N/N=C/c2cccc(OC(=O)c3ccco3)c2)cc1OC	.	.	.	.	.	.
COc1c(-c2ccc(O)c(O)c2)oc2cc(O)cc(O)c2c1=O	.	.	.	0.63µM	.	.
c1ccc(Cn2cc(-c3ccccc3)cn2)cc1	.	.	.	.	/	.
